The source of these data is PubChem BioAssay (EPA / NIEHS).

“And” between values parts separate entries of the source, which are not always exact repeats. Equal entries are not always repeated. More than one record can exist for a structure, and the calls need not agree. The source made the active and inactive calls. The calls were made as follows: active = hit-call score of the fitted dose curve at least 0.9, where 1 is the maximum; inactive = score below 0.9.

Read-out in the test: Macrophage colony-stimulating factor (MCSF), CSF1 (gene 1435)
Briefly: BSK_hDFCGF_MCSF: BioMAP Diversity Plus: hDFCGF Assay for Macrophage colony-stimulating factor (MCSF) Biomarker Activity (AID 2283060). As to conditions: primary human foreskin fibroblasts; actives raise or lower the signal. In a few lines: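 ELISA read-out of M-CSF in human dermal foreskin fibroblast cultures, 24 h after chemical dosing; gain or loss of signal fitted bidirectionally relative to DMSO baseline.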
In the case of `O=C(O)CCCOc1ccc(Cl)cc1Cl`, the result was inactive. Take `O=C(O)C(F)(F)C(F)(F)C(F)(F)C(F)(F)C(F)(F)C(F)(F)C(F)(F)F`: the outcome was inactive.

Turning to `COc1nn(CSP(=S)(OC)OC)c(=O)s1`, the result was inactive. Consider `CC1(c2ccc(Oc3ccccc3)cc2)OC(=O)N(Nc2ccccc2)C1=O` (centres undefined), for which the outcome was inactive. The same measure, in the same setting: under `ClC1C(Cl)C(Cl)C(Cl)C(Cl)C1Cl` (centres undefined) stands “inactive”.

Consider `N#CN`, for which the outcome was inactive. On to `COC(=O)c1ccccc1S(=O)(=O)NC(=O)N(C)c1nc(C)nc(OC)n1`, for which the result was inactive. `O=C(NC(=O)c1c(F)cccc1F)Nc1ccc(OC(F)(F)C(F)OC(F)(F)F)c(Cl)c1` (centres undefined): the result was inactive. In the case of `CNC(=O)/C=C(\C)OP(=O)(OC)OC`, the result was inactive.

On to `O=S(=O)(O)C(F)(F)C(F)(F)C(F)(F)C(F)(F)C(F)(F)C(F)(F)C(F)(F)C(F)(F)F`, for which the AC50 (as a rule, the concentration giving half of the maximal activity seen) is 48.1 µM (active) and 48.4 µM (active); the outcome was inactive. Take `COc1cc(OC)nc(NC(=O)NS(=O)(=O)c2cc(NC=O)ccc2C(=O)N(C)C)n1`: the result was inactive.

As to `O=C(O)COc1ccc(Cl)cc1Cl`, the outcome was inactive. Take `CC1(C)C(C=C(Cl)Cl)C1C(=O)OC(C#N)c1ccc(F)c(Oc2ccccc2)c1` (centres undefined): the result was inactive. As for `CCN(CC)C(=O)SCc1ccc(Cl)cc1`, the outcome was inactive. For `Oc1cc(Cl)ccc1Oc1ccc(Cl)cc1Cl`, the AC50 was 10.7 µM (active) [middle of 4 runs]. Take `Oc1ccc(Cl)cc1Cc1ccccc1`: the AC50 is 14.7 µM (active) [middle of 7 runs]. Take `C[C@H]1[C@H](c2ccc(Cl)cc2)SC(=O)N1C(=O)NC1CCCCC1`: the AC50 is 9.15 µM (active). On to `CC(C)(C)C(O)/C(=C\c1ccc(Cl)cc1Cl)n1cncn1` (centres undefined), for which the AC50 was 26.5 µM (active).
